Laboratory results published in article PMC7862700, “An all-to-all approach to the identification of sequence-specific readers for epigenetic DNA modifications on cytosine”.

Columns and labels:
Assay in all cases: DAPPL (digital affinity profiling via proximity ligation, sequencing); 10 mM Tris-HCl pH 7.5, 50 mM NaCl, 1 mM DTT, 4% glycerol, room temperature, 30 min; GST-TFs on glutathione beads, 16-mer random dsDNA library, 0.1% formaldehyde crosslink after washing; high values mean tight binding
FLI1 = molecular target: T1, FLI1 (Homo sapiens, UniProt Q01543 1-452); conditions: protein: recombinant; tags: N-terminal GST; dsDNA, one strand shown
T1 sequence: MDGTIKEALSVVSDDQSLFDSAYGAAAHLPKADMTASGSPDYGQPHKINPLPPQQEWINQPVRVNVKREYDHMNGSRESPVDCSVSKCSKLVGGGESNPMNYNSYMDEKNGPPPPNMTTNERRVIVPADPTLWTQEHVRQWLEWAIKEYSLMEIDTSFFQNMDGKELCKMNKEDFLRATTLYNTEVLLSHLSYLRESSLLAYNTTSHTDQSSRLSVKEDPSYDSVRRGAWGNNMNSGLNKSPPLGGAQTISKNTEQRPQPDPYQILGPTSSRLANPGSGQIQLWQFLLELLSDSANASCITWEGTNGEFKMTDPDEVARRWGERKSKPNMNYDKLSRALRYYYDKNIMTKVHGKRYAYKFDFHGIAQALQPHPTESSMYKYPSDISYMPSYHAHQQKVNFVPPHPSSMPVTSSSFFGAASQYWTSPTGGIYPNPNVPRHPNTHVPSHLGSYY
Outline: (§1)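 Human transcription factors were made in yeast as GST fusions, captured on glutathione beads and barcoded with DNA. With a tag-only sample included, the pool was incubated with 200 nmole of a random double-stranded 16-mer DNA library in Tris/NaCl/DTT/glycerol buffer at room temperature for 30 min, then crosslinked with 0.1% formaldehyde after washing, ligated by proximity, amplified and sequenced. For binding signal, each hexamer's read frequency for a factor is divided by its frequency for the tag-only sample.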

ELK1 = molecular target: T2, ELK1 (Homo sapiens, UniProt P19419 1-428); conditions: protein: recombinant; tags: N-terminal GST; dsDNA, one strand shown
T2 sequence: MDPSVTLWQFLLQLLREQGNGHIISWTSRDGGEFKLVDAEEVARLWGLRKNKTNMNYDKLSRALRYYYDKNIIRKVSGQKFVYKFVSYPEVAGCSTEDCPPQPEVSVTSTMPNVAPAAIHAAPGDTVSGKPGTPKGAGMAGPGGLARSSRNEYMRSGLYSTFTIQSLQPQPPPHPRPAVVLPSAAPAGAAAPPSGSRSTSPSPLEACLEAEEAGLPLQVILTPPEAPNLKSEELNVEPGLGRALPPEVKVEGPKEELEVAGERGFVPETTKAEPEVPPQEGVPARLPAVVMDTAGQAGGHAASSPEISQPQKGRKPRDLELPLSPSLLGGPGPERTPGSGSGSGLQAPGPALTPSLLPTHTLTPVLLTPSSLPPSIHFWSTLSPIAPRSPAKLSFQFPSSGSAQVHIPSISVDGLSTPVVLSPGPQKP
Outline: as §1

GABPA = molecular target: T3, GABPA (Homo sapiens, UniProt Q06546 1-454); conditions: protein: recombinant; tags: N-terminal GST; dsDNA, one strand shown
T3 sequence: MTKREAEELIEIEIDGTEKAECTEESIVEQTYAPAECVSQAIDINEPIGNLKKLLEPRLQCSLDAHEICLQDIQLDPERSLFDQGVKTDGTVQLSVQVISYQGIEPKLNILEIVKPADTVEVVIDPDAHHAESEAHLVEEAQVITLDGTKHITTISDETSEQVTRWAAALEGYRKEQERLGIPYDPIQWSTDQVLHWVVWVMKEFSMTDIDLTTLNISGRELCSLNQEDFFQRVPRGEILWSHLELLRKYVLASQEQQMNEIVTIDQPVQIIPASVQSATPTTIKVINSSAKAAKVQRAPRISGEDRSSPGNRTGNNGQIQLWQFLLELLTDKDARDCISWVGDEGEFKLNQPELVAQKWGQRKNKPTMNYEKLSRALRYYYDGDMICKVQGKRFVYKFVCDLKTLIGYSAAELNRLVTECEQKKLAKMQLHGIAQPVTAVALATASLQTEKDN
Outline: as §1

ERG = molecular target: T4, ERG (Homo sapiens, UniProt P11308 1-479); conditions: protein: recombinant; tags: N-terminal GST; dsDNA, one strand shown
T4 sequence: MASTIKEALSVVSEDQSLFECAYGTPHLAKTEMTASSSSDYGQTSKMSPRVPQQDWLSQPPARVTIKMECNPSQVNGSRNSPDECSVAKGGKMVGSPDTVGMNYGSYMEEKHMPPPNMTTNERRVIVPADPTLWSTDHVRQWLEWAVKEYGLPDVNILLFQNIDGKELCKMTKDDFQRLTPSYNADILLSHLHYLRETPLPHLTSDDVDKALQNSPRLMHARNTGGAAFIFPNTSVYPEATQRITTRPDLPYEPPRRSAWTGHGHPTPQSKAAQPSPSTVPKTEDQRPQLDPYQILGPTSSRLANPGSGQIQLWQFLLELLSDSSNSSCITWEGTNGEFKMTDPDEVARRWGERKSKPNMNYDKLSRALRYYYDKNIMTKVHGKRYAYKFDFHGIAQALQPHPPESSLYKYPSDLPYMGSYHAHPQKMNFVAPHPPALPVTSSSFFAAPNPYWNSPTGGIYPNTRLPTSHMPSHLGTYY
Outline: as §1

ELF1 = ELF1 (Homo sapiens, UniProt P32519 1-619); conditions: protein: recombinant; tags: N-terminal GST; dsDNA, one strand shown
Sequence of ELF1 (P32519 whole entry): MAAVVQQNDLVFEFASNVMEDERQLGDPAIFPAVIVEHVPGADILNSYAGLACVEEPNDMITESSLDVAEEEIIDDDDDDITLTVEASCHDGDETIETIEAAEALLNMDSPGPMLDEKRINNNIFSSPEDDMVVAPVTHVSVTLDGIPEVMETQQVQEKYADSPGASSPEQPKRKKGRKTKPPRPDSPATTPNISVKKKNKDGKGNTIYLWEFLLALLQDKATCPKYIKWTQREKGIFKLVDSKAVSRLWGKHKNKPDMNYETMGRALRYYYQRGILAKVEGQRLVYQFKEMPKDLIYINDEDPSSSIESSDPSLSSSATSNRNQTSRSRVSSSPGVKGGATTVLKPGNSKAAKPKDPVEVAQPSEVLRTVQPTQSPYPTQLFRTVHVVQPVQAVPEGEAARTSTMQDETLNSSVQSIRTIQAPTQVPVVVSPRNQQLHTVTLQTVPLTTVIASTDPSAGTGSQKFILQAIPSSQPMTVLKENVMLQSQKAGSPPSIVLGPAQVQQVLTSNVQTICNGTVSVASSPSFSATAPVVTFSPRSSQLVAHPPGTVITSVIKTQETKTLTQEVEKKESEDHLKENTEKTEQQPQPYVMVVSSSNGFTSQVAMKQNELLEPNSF
Outline: as §1

EHF = molecular target: T5, EHF (Homo sapiens, UniProt Q9NZC4 1-300); conditions: protein: recombinant; tags: N-terminal GST; dsDNA, one strand shown
T5 sequence: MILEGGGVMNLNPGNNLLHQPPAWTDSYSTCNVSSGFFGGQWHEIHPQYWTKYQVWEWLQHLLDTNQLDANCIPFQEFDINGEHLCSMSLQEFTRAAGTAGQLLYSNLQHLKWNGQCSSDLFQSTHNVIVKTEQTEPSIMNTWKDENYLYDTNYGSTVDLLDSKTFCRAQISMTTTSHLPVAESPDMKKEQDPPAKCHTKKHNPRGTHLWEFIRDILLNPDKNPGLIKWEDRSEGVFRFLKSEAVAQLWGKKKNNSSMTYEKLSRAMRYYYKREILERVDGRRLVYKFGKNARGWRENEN
Outline: as §1

SPI1 = SPI1 (Homo sapiens, UniProt P17947 1-270); conditions: protein: recombinant; tags: N-terminal GST; dsDNA, one strand shown
Outline: as §1

ELK3 = molecular target: T6, ELK3 (Homo sapiens, UniProt P41970 1-407); conditions: protein: recombinant; tags: N-terminal GST; dsDNA, one strand shown
T6 sequence: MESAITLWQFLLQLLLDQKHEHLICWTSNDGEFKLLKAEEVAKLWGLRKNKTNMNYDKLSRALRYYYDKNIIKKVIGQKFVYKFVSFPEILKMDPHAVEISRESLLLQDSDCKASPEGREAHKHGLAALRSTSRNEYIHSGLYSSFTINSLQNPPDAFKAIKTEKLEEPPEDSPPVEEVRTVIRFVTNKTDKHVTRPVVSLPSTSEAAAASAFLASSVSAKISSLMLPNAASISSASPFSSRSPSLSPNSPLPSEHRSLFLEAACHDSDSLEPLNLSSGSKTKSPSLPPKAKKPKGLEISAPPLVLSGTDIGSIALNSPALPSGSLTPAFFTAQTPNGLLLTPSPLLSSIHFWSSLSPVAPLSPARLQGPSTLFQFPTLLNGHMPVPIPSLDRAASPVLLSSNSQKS
Outline: as §1

FEV = molecular target: T7, FEV (Homo sapiens, UniProt Q99581 1-238); conditions: protein: recombinant; tags: N-terminal GST; dsDNA, one strand shown
T7 sequence: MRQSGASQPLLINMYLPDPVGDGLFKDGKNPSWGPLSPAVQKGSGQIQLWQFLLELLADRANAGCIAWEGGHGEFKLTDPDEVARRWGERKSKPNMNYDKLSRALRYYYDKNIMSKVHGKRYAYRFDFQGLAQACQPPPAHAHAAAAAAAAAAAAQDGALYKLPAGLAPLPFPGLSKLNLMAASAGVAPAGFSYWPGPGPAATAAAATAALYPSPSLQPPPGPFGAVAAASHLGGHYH
Outline: as §1

ETV5 = ETV5 (Homo sapiens, UniProt P41161 1-510); conditions: protein: recombinant; tags: N-terminal GST; dsDNA, one strand shown
Sequence of ETV5 (P41161 whole entry): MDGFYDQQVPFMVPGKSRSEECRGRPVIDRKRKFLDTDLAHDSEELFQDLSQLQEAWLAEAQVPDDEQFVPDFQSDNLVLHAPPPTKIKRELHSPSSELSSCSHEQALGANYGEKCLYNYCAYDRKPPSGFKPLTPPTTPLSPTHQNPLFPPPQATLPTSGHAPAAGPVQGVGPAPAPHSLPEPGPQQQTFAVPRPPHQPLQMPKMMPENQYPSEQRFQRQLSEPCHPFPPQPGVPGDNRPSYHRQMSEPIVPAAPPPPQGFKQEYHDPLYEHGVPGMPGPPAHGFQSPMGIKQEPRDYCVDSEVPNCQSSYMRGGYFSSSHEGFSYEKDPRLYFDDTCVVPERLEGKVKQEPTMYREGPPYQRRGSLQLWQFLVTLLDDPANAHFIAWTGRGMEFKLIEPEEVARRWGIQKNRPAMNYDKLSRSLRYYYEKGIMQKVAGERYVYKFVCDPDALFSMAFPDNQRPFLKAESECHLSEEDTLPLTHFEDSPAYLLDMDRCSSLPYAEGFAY
Outline: as §1

HSF1 = HSF1 (Homo sapiens, UniProt Q00613 1-529); conditions: protein: recombinant; tags: N-terminal GST; chain copies: 3; dsDNA, one strand shown
Sequence of HSF1 (Q00613 whole entry): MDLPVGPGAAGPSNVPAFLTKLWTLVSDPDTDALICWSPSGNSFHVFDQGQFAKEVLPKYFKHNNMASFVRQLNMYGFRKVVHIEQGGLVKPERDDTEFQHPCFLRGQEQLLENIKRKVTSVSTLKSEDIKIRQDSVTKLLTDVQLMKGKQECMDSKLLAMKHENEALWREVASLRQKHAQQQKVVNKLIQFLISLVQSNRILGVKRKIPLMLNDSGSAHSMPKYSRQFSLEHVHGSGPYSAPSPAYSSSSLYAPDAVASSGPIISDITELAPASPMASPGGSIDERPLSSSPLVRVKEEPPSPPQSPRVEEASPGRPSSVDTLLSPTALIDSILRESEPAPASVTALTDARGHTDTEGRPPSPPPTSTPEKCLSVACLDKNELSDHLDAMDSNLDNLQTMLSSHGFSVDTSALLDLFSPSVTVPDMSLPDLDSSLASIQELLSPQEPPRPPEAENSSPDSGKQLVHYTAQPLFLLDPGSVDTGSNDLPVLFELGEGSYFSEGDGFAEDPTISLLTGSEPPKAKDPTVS
Outline: as §1

SPIC = molecular target: T8, SPIC (Homo sapiens, UniProt Q8N5J4 1-248); conditions: protein: recombinant; tags: N-terminal GST; dsDNA, one strand shown
T8 sequence: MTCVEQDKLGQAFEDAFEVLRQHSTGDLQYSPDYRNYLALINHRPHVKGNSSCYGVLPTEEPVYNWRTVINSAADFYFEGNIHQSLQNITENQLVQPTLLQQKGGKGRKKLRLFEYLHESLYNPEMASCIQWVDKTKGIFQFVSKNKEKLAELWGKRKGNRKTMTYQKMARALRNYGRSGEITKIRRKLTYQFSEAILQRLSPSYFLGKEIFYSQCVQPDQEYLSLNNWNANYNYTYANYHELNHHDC
Outline: as §1

ELF4 = ELF4 (Homo sapiens, UniProt Q99607 1-663); conditions: protein: recombinant; tags: N-terminal GST; dsDNA, one strand shown
Sequence of ELF4 (Q99607 whole entry): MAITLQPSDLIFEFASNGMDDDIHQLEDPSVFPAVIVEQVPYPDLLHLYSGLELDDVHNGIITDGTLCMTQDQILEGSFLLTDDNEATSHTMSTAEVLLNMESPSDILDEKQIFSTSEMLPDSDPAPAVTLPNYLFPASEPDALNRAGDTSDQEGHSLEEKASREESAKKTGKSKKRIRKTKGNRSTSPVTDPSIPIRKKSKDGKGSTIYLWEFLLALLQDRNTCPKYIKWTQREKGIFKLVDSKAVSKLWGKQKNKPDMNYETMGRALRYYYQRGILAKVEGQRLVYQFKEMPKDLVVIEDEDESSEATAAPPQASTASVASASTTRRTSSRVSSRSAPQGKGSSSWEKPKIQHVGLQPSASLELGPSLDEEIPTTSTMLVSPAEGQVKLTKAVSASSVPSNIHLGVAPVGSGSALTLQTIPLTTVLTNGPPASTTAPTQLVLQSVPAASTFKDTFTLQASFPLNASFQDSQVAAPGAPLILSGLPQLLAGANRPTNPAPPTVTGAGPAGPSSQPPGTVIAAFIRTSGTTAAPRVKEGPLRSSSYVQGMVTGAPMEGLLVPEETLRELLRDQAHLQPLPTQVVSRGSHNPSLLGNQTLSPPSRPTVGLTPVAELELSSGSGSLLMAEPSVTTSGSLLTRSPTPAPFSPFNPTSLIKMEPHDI
Outline: as §1

ELK4 = molecular target: T9, ELK4 (Homo sapiens, UniProt P28324-2 1-405); conditions: protein: recombinant; tags: N-terminal GST; dsDNA, one strand shown
T9 sequence: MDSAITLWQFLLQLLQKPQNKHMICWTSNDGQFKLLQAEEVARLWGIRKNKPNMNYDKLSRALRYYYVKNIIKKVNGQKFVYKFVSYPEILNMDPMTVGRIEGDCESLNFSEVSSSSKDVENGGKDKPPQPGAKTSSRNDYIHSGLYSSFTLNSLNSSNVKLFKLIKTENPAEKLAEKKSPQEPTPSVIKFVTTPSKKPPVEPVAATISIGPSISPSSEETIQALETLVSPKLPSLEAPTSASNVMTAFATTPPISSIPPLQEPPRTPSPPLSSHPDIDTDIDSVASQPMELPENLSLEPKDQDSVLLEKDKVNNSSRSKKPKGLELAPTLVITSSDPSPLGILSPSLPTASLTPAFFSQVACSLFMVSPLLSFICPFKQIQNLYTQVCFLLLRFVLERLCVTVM
Outline: as §1

ETV2 = molecular target: T10, ETV2 (Homo sapiens, UniProt O00321 1-342); conditions: protein: recombinant; tags: N-terminal GST; dsDNA, one strand shown
T10 sequence: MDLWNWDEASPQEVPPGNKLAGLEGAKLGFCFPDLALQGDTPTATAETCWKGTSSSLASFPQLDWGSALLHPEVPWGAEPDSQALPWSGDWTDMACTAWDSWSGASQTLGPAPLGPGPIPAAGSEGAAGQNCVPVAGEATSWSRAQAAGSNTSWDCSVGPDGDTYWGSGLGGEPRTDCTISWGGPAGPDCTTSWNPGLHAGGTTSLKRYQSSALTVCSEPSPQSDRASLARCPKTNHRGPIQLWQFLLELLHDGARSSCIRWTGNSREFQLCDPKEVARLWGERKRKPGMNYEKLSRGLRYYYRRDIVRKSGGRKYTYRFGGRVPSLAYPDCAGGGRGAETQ
Outline: as §1

ELF3 = molecular target: T11, ELF3 (Homo sapiens, UniProt P78545 1-371); conditions: protein: recombinant; tags: N-terminal GST; dsDNA, one strand shown
T11 sequence: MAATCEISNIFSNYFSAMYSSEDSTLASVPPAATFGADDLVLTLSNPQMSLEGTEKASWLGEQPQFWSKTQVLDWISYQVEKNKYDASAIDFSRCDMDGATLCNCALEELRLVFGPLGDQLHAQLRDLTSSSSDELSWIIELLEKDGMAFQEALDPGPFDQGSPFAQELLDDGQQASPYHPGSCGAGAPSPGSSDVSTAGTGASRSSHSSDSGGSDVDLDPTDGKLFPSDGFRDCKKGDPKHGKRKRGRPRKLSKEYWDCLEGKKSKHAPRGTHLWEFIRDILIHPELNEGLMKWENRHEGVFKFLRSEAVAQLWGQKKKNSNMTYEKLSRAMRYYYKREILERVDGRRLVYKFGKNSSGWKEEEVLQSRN
Outline: as §1

CRX = CRX (Homo sapiens, UniProt O43186 1-299); conditions: protein: recombinant; tags: N-terminal GST; dsDNA, one strand shown
Sequence of CRX (O43186 whole entry): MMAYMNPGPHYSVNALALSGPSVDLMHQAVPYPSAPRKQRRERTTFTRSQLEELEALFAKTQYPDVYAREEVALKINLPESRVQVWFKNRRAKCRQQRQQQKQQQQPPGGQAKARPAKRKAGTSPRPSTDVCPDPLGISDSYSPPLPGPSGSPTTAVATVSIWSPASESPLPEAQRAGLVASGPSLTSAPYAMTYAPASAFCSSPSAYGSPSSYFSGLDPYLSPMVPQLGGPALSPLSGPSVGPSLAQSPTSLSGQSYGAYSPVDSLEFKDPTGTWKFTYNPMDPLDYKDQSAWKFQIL
Outline: as §1

ETV1 = ETV1 (Homo sapiens, UniProt P50549 1-477); conditions: protein: recombinant; tags: N-terminal GST; dsDNA, one strand shown
Sequence of ETV1 (P50549 whole entry): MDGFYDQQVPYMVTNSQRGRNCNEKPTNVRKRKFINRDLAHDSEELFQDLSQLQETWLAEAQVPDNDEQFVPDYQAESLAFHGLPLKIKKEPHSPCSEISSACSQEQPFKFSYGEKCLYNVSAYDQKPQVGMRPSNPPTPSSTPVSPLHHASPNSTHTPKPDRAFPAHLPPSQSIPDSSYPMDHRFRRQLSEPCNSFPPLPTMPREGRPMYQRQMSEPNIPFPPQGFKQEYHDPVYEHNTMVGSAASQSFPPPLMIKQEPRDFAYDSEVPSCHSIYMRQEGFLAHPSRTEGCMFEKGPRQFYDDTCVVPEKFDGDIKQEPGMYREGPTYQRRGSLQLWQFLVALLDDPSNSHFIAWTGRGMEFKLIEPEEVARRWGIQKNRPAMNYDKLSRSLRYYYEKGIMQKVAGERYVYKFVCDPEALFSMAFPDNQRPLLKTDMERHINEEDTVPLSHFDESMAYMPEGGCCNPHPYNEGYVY
Outline: as §1

## ATCATT
FLI1
  binding signal: 1.07 fold enrichment (6-mer frequency, TF over GST control)
ELK1
  binding signal: 1.05 fold enrichment (6-mer frequency, TF over GST control)
GABPA
  binding signal: 1.06 fold enrichment (6-mer frequency, TF over GST control)
ERG
  binding signal: 1.02 fold enrichment (6-mer frequency, TF over GST control)
ELF1
  binding signal: 1.05 fold enrichment (6-mer frequency, TF over GST control)
EHF
  binding signal: 1.01 fold enrichment (6-mer frequency, TF over GST control)
SPI1
  binding signal: 1.05 fold enrichment (6-mer frequency, TF over GST control)
ELK3
  binding signal: 1.01 fold enrichment (6-mer frequency, TF over GST control)
FEV
  binding signal: 1.08 fold enrichment (6-mer frequency, TF over GST control)
ETV5
  binding signal: 1.07 fold enrichment (6-mer frequency, TF over GST control)
HSF1
  binding signal: 1.18 fold enrichment (6-mer frequency, TF over GST control)
SPIC
  binding signal: 1.01 fold enrichment (6-mer frequency, TF over GST control)
ELF4
  binding signal: 1.05 fold enrichment (6-mer frequency, TF over GST control)
ELK4
  binding signal: 1.06 fold enrichment (6-mer frequency, TF over GST control)
ETV2
  binding signal: 1.15 fold enrichment (6-mer frequency, TF over GST control)
ELF3
  binding signal: 1.05 fold enrichment (6-mer frequency, TF over GST control)
CRX
  binding signal: 1.28 fold enrichment (6-mer frequency, TF over GST control)
ETV1
  binding signal: 1.06 fold enrichment (6-mer frequency, TF over GST control)
